A number with no mark means an inactive call.
Tested on: Plasmodium falciparum NF54-HGL (transmission to Anopheles stephensi)
Assay: percentage of barcode signal found in uninfected mosquitoes (transmission-blocking activity); higher = stronger blocking of transmission to mosquito, active = 80 or more
Conditions: 10 µM; gametocyte preincubation time 24 h; readout time post-feed 8 days
Method: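 The mixture was fed to Anopheles stephensi in 96-well plates as blood meals tagged with DNA-barcoded Asaia bacteria. Eight days later, mosquitoes were classed infected or uninfected by luminescence (mean + 5 SD of unfed controls). Barcodes were quantified by Luminex MagPlex-TAG in the pooled uninfected and infected Asaia cultures, background-corrected, and the score is % of barcode signal in uninfected mosquitoes = 100*Iu/(Iu+Ii).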

Row | Structure (SMILES) | percentage of barcode signal found in uninfected mosquitoes
1 | COc1cccn2c(C(=O)N3CCCCC3)c(C(F)(F)F)nc12 | 27.1%
2 | Cc1ccc(Oc2ccc(NC(=O)CNc3ccccc3N3CCCC3=O)cc2)cc1 | 53.3%
3 | Nc1ncnc2c1ncn2C[C@@H](O)[C@@H](O)C(=O)O | 39.9%
4 | COc1ccc(OC(C)C(=O)Nc2ccc(Cl)cc2C)cc1 (stereo not drawn) | -0.09%
5 | Cc1cnc(CCNC(=O)c2cc(-c3ccc(Cl)cc3)cs2)[nH]1 | 7.14%
6 | CS(=O)(=O)Cc1nc2ccccc2oc1=O | 80.3% (active)
7 | CCOc1ccc(-c2nc(NC(=O)CS(=O)(=O)c3ccccc3)sc2C)cc1 | -3.11%
8 | CCC(Sc1nc2ccccc2o1)C(=O)Nc1nccs1 (stereo not drawn) | -4.79%
9 | CNC(=O)C1Cc2ccccc2N1C(=O)Cc1ccc(F)cc1 (stereo not drawn) | 27.5%
10 | CS(=O)(=O)c1ccccc1C(=O)N(Cc1ccccc1)c1ccccc1 | 5.09%
11 | Cc1ccc2cc(C3NC(=O)c4ccccc4N3)c(Cl)nc2c1 (stereo not drawn) | 71.8%
12 | O=C(CCC1CCCCC1)Nc1cccc(-c2nnc(-c3ccco3)o2)c1 | 67.5%
13 | CCOc1ccccc1C(=O)Nc1cccc(-c2nc3ncccn3c2C)c1 | 78.8%
14 | Nc1ncnc2c1c(Cc1cccc3ccccc13)nn2CC1CCNCC1 | 74.2%
15 | FC(F)(F)c1nnc2ccc(Cl)nn12 | 20.5%
16 | COCC(C)NC(=O)CSc1ncnc2sc(-c3ccccc3)cc12 (stereo not drawn) | 47.4%
17 | CC[C@H](CO)NCCN[C@H](CC)CO | 24.2%
18 | COc1cc2ncnc(NC3CCN(Cc4ccccc4)CC3)c2cc1OC | 31%
19 | O=C(Nc1ccc(N2CCNCC2)nc1)c1oc(-c2ccccc2)nc1C(F)(F)F | 79.2%
20 | Cc1nc(-c2cccc(NCc3ccccc3)c2)[nH]c1C | 2.32%
21 | Brc1c(-c2ccc3c(c2)OCO3)nc2ncccn12 | 6.02%

Same assay, conditions: 20 µM; gametocyte preincubation time 24 h; readout time post-feed 8 days

Row | Structure (SMILES) | percentage of barcode signal found in uninfected mosquitoes
22 | CCCCCCCCCCCCCCCCOP(=O)([O-])OCC[N+](C)(C)C | -0.352%
23 | CCCCc1ccc(C(=O)Nc2nccc3ccccc23)nc1 | 48.5%
24 | CCc1ccc([C@@H]2C[C@H](C(F)(F)F)n3ncc(C(=O)NCc4ccc(OC)cc4)c3N2)cc1 | 8.67%
25 | CC(C)(C)CN1C(=O)C(c2ccccc2)(c2ccccc2)N=C1N | 13.8%
26 | c1ccc(Oc2ccc(-c3cncc(-c4ccc5[nH]ccc5c4)n3)cc2)cc1 | 29%
27 | CC(C)NCC(=O)Nc1cccc(C(=O)Nc2cccc(C(F)(F)F)c2)c1 | 54%
28 | CN1CCN(c2nccc3[nH]c(-c4cccc(F)c4)cc23)CC1 | -0.815%
29 | C[C@H]1COc2c(N3CCN(C)CC3)c(F)cc3c(=O)c(C(=O)O)cn1c23 | -1.12%
30 | CC(C)(CN)c1nc(-c2ccc(Cl)c(O)c2)c(-c2ccnc(N)n2)[nH]1 | 80.9% (active)
31 | CCOC(=O)c1c(NC(=O)c2c(F)c(F)c(F)c(F)c2F)sc(C(N)=O)c1C | 60.8%
32 | CC1=Nc2ccc(Cl)cc2C(c2ccccc2)N1CCNC(=O)CN(C)C (stereo not drawn) | 71.2%
33 | CCc1ccc(S(=O)(=O)Nc2cc(CN3CCN(CCC(C)C)CC3)ccc2C)cc1 | 22.9%
34 | O=C(NCc1cc(Cl)cc(Cl)c1)c1c(C(F)(F)F)nc2ccccn12 | 20%
35 | Nc1ncnc2c1c(-c1cnc3ccccc3c1)nn2CC1CCNCC1 | -2.55%
36 | CCN(CC)C(=O)N1CCN(C)CC1 | 4.35%
37 | CNC(=O)CNc1nc(-c2ccccn2)nc2scc(-c3ccccc3)c12 | 69.6%
38 | CCOc1ccc(OCC(=O)Nc2cc(C)cc(C)c2)cc1 | 17.5%

Source: the supplement of paper PMC8726507
